Values joined by “and” are separate entries in the source; they are usually repeats but may differ in a detail not shown here. Equal entries are not always repeated. Records with an inconclusive call do not appear. Active and inactive are the calls of the source. Unless noted, calls come from the whole dose curve; as a rule, active = well fitted curve in the direction sought with a large enough effect; inconclusive = small, poorly fitted or top-dose-only effect, or another doubt; inactive = no such curve, though single readings can be large; an effect the other way counts as inactive or inconclusive.
Legend:
NIH3T3 = assay: qHTS assay to identify novel small-molecules to repurpose for Merkel cell carcinoma treatment (AID 1296009); conditions: MCC and control cell lines, CellTiter-Glo viability, 72 h; at 44.8 µM (top of the series) unless noted; note: nearly all actives have a fitted effect of over 60% in size
How it was run: (§1)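 CellTiter-Glo luminescence after 72 hr compound exposure at 37 degree celsius gave cell viability. Libraries NPC and MIPE were run as 8- and 11-point dose responses; RLUs normalized to DMSO (negative) and no-cell (cytotoxicity) controls.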

UISO = assay: as above; conditions: MCC and control cell lines, CellTiter-Glo viability, 72 h; series mostly up to 46 µM
How it was run: as §1

WaGa = assay: as above; conditions: MCC and control cell lines, CellTiter-Glo viability, 72 h; series mostly up to 46 µM
How it was run: as §1

C33A = assay: Primary qHTS to identify gynecologic anti-cancer compounds using libraries of approved drugs and bioactive compounds (AID 1345084); conditions: Gynecologic cancer cell panel viability, ATPlite luminescence, 48 h; series mostly up to 57.5 µM; note: % is set by controls: 0 for no effect and ±100 for the full control effect; nearly all actives have a fitted effect of over 55% in size
How it was run: (§2)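 Cytotoxicity screen measuring ATP content by luciferase luminescence. Each compound is applied at five concentrations for 48 h at 37 C with 5% CO2.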

CASKI = assay: as above; conditions: Gynecologic cancer cell panel viability, ATPlite luminescence, 48 h; series mostly up to 57.5 µM
How it was run: as §2

Es-2 = assay: as above; conditions: Gynecologic cancer cell panel viability, ATPlite luminescence, 48 h; series mostly up to 57.5 µM
How it was run: as §2

HeLa = assay: as above; conditions: Gynecologic cancer cell panel viability, ATPlite luminescence, 48 h; series mostly up to 57.5 µM
How it was run: as §2

Hek293T = assay: as above; conditions: Gynecologic cancer cell panel viability, ATPlite luminescence, 48 h, control line for the selectivity index; series mostly up to 57.5 µM
How it was run: as §2

JEG-3 = assay: as above; conditions: Gynecologic cancer cell panel viability, ATPlite luminescence, 48 h; series mostly up to 57.5 µM
How it was run: as §2

OV90 = assay: as above; conditions: Gynecologic cancer cell panel viability, ATPlite luminescence, 48 h; series mostly up to 57.5 µM
How it was run: as §2

PA-1 = assay: as above; conditions: Gynecologic cancer cell panel viability, ATPlite luminescence, 48 h; series mostly up to 57.5 µM
How it was run: as §2

SKOV3 = assay: as above; conditions: Gynecologic cancer cell panel viability, ATPlite luminescence, 48 h; series mostly up to 57.5 µM
How it was run: as §2

Tov-21-G = assay: as above; conditions: Gynecologic cancer cell panel viability, ATPlite luminescence, 48 h; series mostly up to 57.5 µM
How it was run: as §2

Tov112D = assay: as above; conditions: Gynecologic cancer cell panel viability, ATPlite luminescence, 48 h; series mostly up to 57.5 µM
How it was run: as §2

[1] = Drug repurposing screens with cells derived from glioblastoma tumor samples (AID 1345199); conditions: GBM patient neurospheres viability, ATP luminescence, 48 h; note: % is set by controls: 0 for no effect and ±100 for the full control effect; nearly all actives have a fitted effect of over 40% in size
How it was run: (§3)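 Primary testing used CD133+ neurospheres from four GBM patients, seven concentrations, 48 h exposure and ATP-based viability; confirmation added three slower-growing patient lines.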

astro = assay: as above; conditions: viability, ATP luminescence, 48 h; series mostly up to 45.9 µM
How it was run: as §3

CAOV3 = assay: Primary qHTS to identify gynecologic anti-cancer compounds using libraries of approved drugs and bioactive compounds (AID 1345084); conditions: Gynecologic cancer cell panel viability, ATPlite luminescence, 48 h; series mostly up to 57.5 µM; note: % is set by controls: 0 for no effect and ±100 for the full control effect; nearly all actives have a fitted effect of over 55% in size
How it was run: as §2

[2] = target: Nuclear receptor subfamily 1 group I member 2 (Rattus norvegicus) (UniProt Q9R1A7); assay: qHTS assay for small molecule activators of the rat pregnane X receptor (rPXR) signaling pathway (AID 651751; call rule not given here; note: 0% is about no effect); conditions: rPXR reporter cells, luciferase (One-Glo), 24 h
Nuclear receptor subfamily 1 group I member 2 (Rattus norvegicus), sequence (Q9R1A7 whole entry, looked up): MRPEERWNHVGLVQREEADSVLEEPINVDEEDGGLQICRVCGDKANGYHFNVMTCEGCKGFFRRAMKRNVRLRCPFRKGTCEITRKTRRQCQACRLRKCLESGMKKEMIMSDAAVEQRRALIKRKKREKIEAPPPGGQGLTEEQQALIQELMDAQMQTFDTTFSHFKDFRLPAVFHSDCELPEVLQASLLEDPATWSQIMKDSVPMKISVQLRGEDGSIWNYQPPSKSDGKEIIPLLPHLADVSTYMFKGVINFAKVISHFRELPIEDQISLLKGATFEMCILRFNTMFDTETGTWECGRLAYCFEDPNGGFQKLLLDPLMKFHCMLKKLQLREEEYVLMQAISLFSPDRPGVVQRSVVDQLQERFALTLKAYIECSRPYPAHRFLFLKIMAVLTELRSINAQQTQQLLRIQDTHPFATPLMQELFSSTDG

[3] = at 45.9 µM (top of the series), tumour line B
[4] = at 45.9 µM (top of the series), tumour line D
[5] = at 46 µM (top of the series), tumour line A
[6] = at 46.1 µM (top of the series), tumour line C

Cc1cnc(NC(=O)C2=C(O)c3ccccc3S(=O)(=O)N2C)s1
inactive: outcome (NIH3T3) | Potency (UISO) | Potency (WaGa) | Potency (C33A) | Potency (CASKI) | Potency (Es-2) | Potency (HeLa) | Potency (Hek293T) | Potency (JEG-3) | Potency (OV90) | Potency (PA-1) | Potency (SKOV3) | Potency (Tov-21-G) | Potency (Tov112D) | activity, negative = cell killing [1, 3] -11.1% and -5.23% | activity, negative = cell killing [1, 4] 7.55% and -2.79% | activity, negative = cell killing [1, 5] -27.8% | activity, negative = cell killing [1, 6] 4.05% and -0.835% | Potency (astro)

CC(c1cc2ccccc2s1)N(O)C(N)=O (configuration not stated)
inactive: outcome (NIH3T3) | Potency (UISO) | Potency (WaGa) | Potency (C33A) | Potency (CAOV3) | Potency (CASKI) | Potency (Es-2) | Potency (Hek293T) | Potency (JEG-3) | Potency (OV90) | Potency (PA-1) | Potency (SKOV3) | Potency (Tov-21-G) | Potency (Tov112D) | activity, negative = cell killing [1, 3] -3.78% | activity, negative = cell killing [1, 4] -20.5% | activity, negative = cell killing [1, 5] -18.2% | activity, negative = cell killing [1, 6] -18.9% | Potency (astro)

O=C(Nc1ccc(F)c(C(F)(F)F)c1)Nc1nnc(-c2ccncc2)s1
inactive: outcome (NIH3T3) | Potency (UISO) | Potency (WaGa) | Potency (C33A) | Potency (CAOV3) | Potency (CASKI) | Potency (Es-2) | Potency (HeLa) | Potency (Hek293T) | Potency (JEG-3) | Potency (OV90) | Potency (PA-1) | Potency (SKOV3) | Potency (Tov-21-G) | Potency (Tov112D)

O=C1CCCC2=C1C(c1[nH]ncc1Cl)N=C(Nc1nc3ccccc3o1)N2 (configuration not stated)
inactive: outcome (NIH3T3) | Potency (UISO) | Potency (WaGa) | Potency (C33A) | Potency (CASKI) | Potency (Es-2) | Potency (HeLa) | Potency (Hek293T) | Potency (JEG-3) | Potency (OV90) | Potency (PA-1) | Potency (SKOV3) | Potency (Tov-21-G) | Potency (Tov112D)

COc1ccc(-c2oc3cc(OC)ccc3c2C(=O)c2ccc(C#N)cc2)cc1
inactive: outcome (NIH3T3) | Potency (UISO) | Potency (WaGa)

Cc1[nH]c(=O)c(C#N)cc1-c1ccncc1
inactive: outcome (NIH3T3) | Potency (UISO) | Potency (WaGa) | Potency (C33A) | Potency (CAOV3) | Potency (CASKI) | Potency (Es-2) | Potency (HeLa) | Potency (Hek293T) | Potency (JEG-3) | Potency (OV90) | Potency (PA-1) | Potency (SKOV3) | Potency (Tov-21-G) | Potency (Tov112D) | activity, negative = cell killing [1, 3] -10.7% | activity, negative = cell killing [1, 4] 4.86% | activity, negative = cell killing [1, 5] -23.5% | activity, negative = cell killing [1, 6] 2.71% | activity, negative = cell killing ([1]; at 91.6 µM (top of the series), tumour line B) -14.8% | activity, negative = cell killing ([1]; at 91.6 µM (top of the series), tumour line D) 7.24% | activity, negative = cell killing ([1]; at 99.2 µM (top of the series), tumour line C) -28.5% | Potency (astro) | max response [2] 2.46%

O=C(O)COCCN1CCN(C(c2ccccc2)c2ccc(Cl)cc2)CC1 (configuration not stated)
inactive: outcome (NIH3T3) | Potency (UISO) | Potency (WaGa) | Potency (C33A) | Potency (CAOV3) | Potency (CASKI) | Potency (Es-2) | Potency (HeLa) | Potency (Hek293T) | Potency (JEG-3) | Potency (OV90) | Potency (PA-1) | Potency (SKOV3) | Potency (Tov-21-G) | Potency (Tov112D) | activity, negative = cell killing ([1]; at 20 µM (top of the series), tumour line C) -26.4% | activity, negative = cell killing ([1]; at 21.2 µM (top of the series), tumour line B) -3.42% | activity, negative = cell killing ([1]; at 21.2 µM (top of the series), tumour line D) -18.8% | activity, negative = cell killing ([1]; at 21.3 µM (top of the series), tumour line A) -26.6% | Potency (astro)

CC(C[N+](C)(C)C)OC(N)=O (configuration not stated)
inactive: outcome (NIH3T3) | Potency (UISO) | Potency (WaGa) | Potency (C33A) | Potency (CASKI) | Potency (Es-2) | Potency (HeLa) | Potency (Hek293T) | Potency (JEG-3) | Potency (OV90) | Potency (PA-1) | Potency (SKOV3) | Potency (Tov-21-G) | Potency (Tov112D) | activity, negative = cell killing [1, 3] -0.814% | activity, negative = cell killing [1, 4] 5.66% | activity, negative = cell killing [1, 5] -20.4% | activity, negative = cell killing [1, 6] 5.23% | Potency (astro)

CCn1cc(C(=O)O)c(=O)c2cc(F)c(N3CCNC(C)C3)c(F)c21 (configuration not stated)
inactive: outcome (NIH3T3) | Potency (UISO) | Potency (WaGa) | Potency (C33A) | Potency (CAOV3) | Potency (CASKI) | Potency (Es-2) | Potency (HeLa) | Potency (Hek293T) | Potency (JEG-3) | Potency (OV90) | Potency (PA-1) | Potency (SKOV3) | Potency (Tov-21-G) | Potency (Tov112D) | activity, negative = cell killing [1, 3] -18.8% and -6.47% | activity, negative = cell killing [1, 4] -1.92% and -11.9% | activity, negative = cell killing [1, 5] -14% and -29.8% | activity, negative = cell killing [1, 6] -19.8% and -7.41% | Potency (astro)

CCN(CC)CCCC(C)Nc1nc(C)cc(Nc2ccc3nc(C)cc(N)c3c2)n1 (configuration not stated)
inactive: outcome (NIH3T3) | Potency (UISO) | Potency (WaGa)

C1COC(NC(C2CC2)C2CC2)=N1
inactive: outcome (NIH3T3) | Potency (UISO) | Potency (WaGa) | Potency (C33A) | Potency (CAOV3) | Potency (CASKI) | Potency (Es-2) | Potency (HeLa) | Potency (Hek293T) | Potency (JEG-3) | Potency (OV90) | Potency (PA-1) | Potency (SKOV3) | Potency (Tov-21-G) | Potency (Tov112D) | activity, negative = cell killing [1, 3] -27.8% | activity, negative = cell killing [1, 6] -23.7% | Potency (astro)

COc1ccc(CCN2CCN(CCCc3ccccc3)CC2)cc1OC
inactive: outcome (NIH3T3) | Potency (UISO) | Potency (WaGa) | Potency (C33A) | Potency (CASKI) | Potency (Es-2) | Potency (HeLa) | Potency (Hek293T) | Potency (JEG-3) | Potency (OV90) | Potency (PA-1) | Potency (SKOV3) | Potency (Tov112D)
